Records with an inconclusive call do not appear. Where a call stands in place of a potency, no number is given. Activity calls are given as the source filed them. Unless noted, calls follow the shape of the dose curve; as a rule, active = well fitted curve in the direction sought with a large enough effect; inconclusive = small, poorly fitted or top-dose-only effect, or another doubt; inactive = no such curve, though single readings can be large; an effect the other way counts as inactive or inconclusive.
How the values were obtained:
[1] = P-glycoprotein substrates identified in KB-8-5-11 adenocarcinoma cell line, qHTS therapeutic library screen (AID 1346987); also: series mostly up to about 44 µM; nearly all actives have a fitted effect of over 65% in size
Outline: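 Compounds are pinned in dose-response onto KB-8-5-11 cells (500 cells/well, colchicine-free medium) and left 72 h at 37 degree C. CellTiter-Glo luminescence then yields AC50 values.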

[2] = qHTS for Inhibitors of the Functional Ribonucleoprotein Complex (vRNP) of Lassa (LASV) Arenavirus: LASV Primary Screen - GLuc reporter signal (AID 1347082; calls by dose curve; tested in HEK293 reporter line; also: series mostly up to about 57 µM; nearly all actives have a fitted effect of over 60% in size)
[3] = NS1 protein of Zika virus - qHTS assay to identify small molecule inhibitors in human HEK 293 cells (AID 1347053); also: series mostly up to about 46 µM; nearly all actives have a fitted effect of over 55% in size
Outline: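 Readout was TR-FRET using paired anti-NS1 antibodies after 24 h infection of HEK 293 cells with ZIKV MR766 (MOI = 0.5). Compound preceded virus by 1 h; reduced signal reflects lower NS1 expression.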

SMILES	Potency [1]	Potency [2]	outcome [3]
O=C(O)/C=C\C(=O)O	inactive	inactive	
Cc1cc2cc3c(C)cc(=O)oc3c(C)c2o1		inactive	
COc1cccc2c1C(=O)c1c(O)c3c(c(O)c1C2=O)C[C@@](O)(C(=O)CO)CC3OC1CC(N2CCOC(OC)C2)C(O)C(C)O1 (stereo partly specified)			inactive
O=C1OC(CCN2CCCCC2)OC1(c1ccccc1)c1ccccc1 (stereo unspecified)		inactive	inactive
CCOC(=O)O[C@]1(C(=O)OCCl)CC[C@H]2[C@@H]3CCC4=CC(=O)C=C[C@]4(C)[C@H]3[C@@H](O)C[C@@]21C		inactive	
COc1ccc(-c2ccc3cc(C(=O)O)ccc3c2)cc1C12CC3CC(CC(C3)C1)C2		inactive	
Cc1cnc(NC(=O)C2=C(O)c3ccccc3S(=O)(=O)N2C)s1		inactive	
CC(=O)Oc1cccc2c1C(=O)c1c(OC(C)=O)cc(C(=O)O)cc1C2=O		inactive	
c1ccc(N2CCNCC2)cc1		inactive	inactive
CC(Cc1ccccc1)N(C)Cc1ccco1 (stereo unspecified)		inactive	inactive
CCc1cc2c(s1)-n1c(C)nnc1CN=C2c1ccccc1Cl		inactive	inactive
O=C(O)c1ccc(=O)[nH]c1		inactive	inactive
C[N+]1(CCF)[C@@H]2CC[C@H]1CC(OC(=O)C(O)(c1ccccc1)c1ccccc1)C2 (stereo partly specified)	inactive	inactive	inactive

— PubChem BioAssay (NCATS)
